# Only some compounds are listed: those with a hit (about 4.3% of all), similar ones and a draw of the others.
# AF4-AF9 inh = MLL-AF4/AF9 protein interaction inhibition; P42568; AlphaScreen, biotin-AF4 peptide binding to FLAG-AF9; inhibition, % at 10 µM; 350,000 tested, 0.47% active;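 active = every replicate reaching a set inhibition limit, whatever the replicate mean, cut at about 25% in these data; inconclusive = mean inhibition reaches that limit but some replicates miss it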;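 note: 0% = plate neutral control median and 100% = total signal loss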
# Target sequence (P42568 whole entry, looked up): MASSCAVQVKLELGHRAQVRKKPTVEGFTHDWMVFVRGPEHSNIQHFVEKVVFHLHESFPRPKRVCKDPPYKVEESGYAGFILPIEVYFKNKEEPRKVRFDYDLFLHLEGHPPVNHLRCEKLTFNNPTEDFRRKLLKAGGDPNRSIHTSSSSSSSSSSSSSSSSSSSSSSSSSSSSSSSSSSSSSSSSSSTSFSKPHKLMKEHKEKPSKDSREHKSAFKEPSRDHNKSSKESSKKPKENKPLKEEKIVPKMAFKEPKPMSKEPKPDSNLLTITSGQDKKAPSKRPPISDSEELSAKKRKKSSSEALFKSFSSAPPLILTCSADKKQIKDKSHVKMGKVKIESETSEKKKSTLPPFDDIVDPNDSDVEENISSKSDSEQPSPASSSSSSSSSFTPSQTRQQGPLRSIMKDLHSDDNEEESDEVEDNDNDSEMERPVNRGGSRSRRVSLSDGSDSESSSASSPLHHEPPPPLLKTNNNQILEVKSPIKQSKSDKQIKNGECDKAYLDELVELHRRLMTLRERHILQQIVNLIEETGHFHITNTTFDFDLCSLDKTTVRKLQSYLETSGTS
# MITF TRPM1 HTS = activators of MITF-driven TRPM1 promoter activity in SK-MEL-5 cells; activation, % at 12.5 µM; AID 588334; SK-MEL-5 TRPM1-promoter luciferase, 24 h; % of positive control, neutral wells = 0; 300,000 tested, 0.75% active;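 active = mean activation of at least 80% with every replicate also reaching 80%; inconclusive = mean reaches 80% but some replicate falls short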;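 note: 0% = neutral control wells and 100% = parthenolide positive control wells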
# esBAF inh = SWI/SNF esBAF complex inhibition; mouse ES cells, Bmi1-luciferase knock-in reporter, 24 h; 100% = twice the neutral-well signal; reporter increase, % at 12.5 µM; 350,000 tested, 2% active; AID 602393; in the data active = activation above about 40%; inconclusive = no clear call, values can overlap the other calls;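 note: 0% = median of the plate's neutral control wells and 100% = double that signal; a rise in the Bmi1 reporter signal indicates esBAF inhibition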
# FGF22 binding = FGF22 (human) thermal shift binding; AID 651658; 340,000 tested, 1.5% active; recombinant FGF22 thermal shift, SYPRO orange fluorescence; percent of sucrose octasulfate shift, DMSO zero; Q9HCT0; activity (Tm shift, normalised), % at 9.99 µM;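 active = mean Tm shift, scaled 0 neutral to 100 positive control, at about 1.3% or above, every replicate too, limit read from the data; inconclusive = no clear call, values can overlap the other calls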
# Wnt bcat act = Wnt/beta-catenin pathway activation; activation, % at 9.35 µM; 300,000 tested, 1.2% active; Wnt/beta-catenin reporter cell assay, activator, plate reader; AID 743398; in the data active = activation above about 30%, passing the limit was not always enough; inconclusive = no clear call, values can overlap the other calls;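 note: 0% = neutral control wells and 100% = positive control wells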
# SMARCA2 act = SMARCA2 function activation, primary screen. MG213 cells, MMTV-luciferase reporter, dexamethasone, overnight. activation, % at 9.1 µM. 370,000 tested, 1% active. AID 652017; in the data active = activation above about 7.8%;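 note: 0% = vehicle wells and 100% = reference activator wells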
# AlphaScreen intf = AlphaScreen signal interference counter-screen hit | shares compounds with AF4-AF9 inh | AC50, µM (doses to about 12 µM), without a hit: at the highest dose activity change, negative = inhibition | AID 720494 | 530 tested, 45% active | signal luminescence; cut-off not given, nearly all actives have AC50 up to about 14 µM
# The depositor's hits bear a star; ? = inconclusive; . = no result shown; ! = not active in a repeat.
SMILES,AF4-AF9 inh,MITF TRPM1 HTS,esBAF inh,FGF22 binding,Wnt bcat act,SMARCA2 act,AlphaScreen intf
O=C1C2C3C=CC(C4CC34)C2C(=O)N1/N=C/c1ccc([N+](=O)[O-])s1 (stereo not drawn),-4,20,.,1,12,-2,.
COc1ccc(NC2=C(NCCO)C(=O)c3ccccc3C2=O)cc1,56*,-5,.,0,7,-1,14µM*
COc1ccc(N=C2S/C(=C\c3ccc(Cl)c([N+](=O)[O-])c3)C(=O)N2CCN(C)C)cc1,26*,-21,-5,-1,-10,-7,6.7µM*
CC(=O)NC[C@H]1[C@H](c2ccc(-c3ccccc3)cc2)[C@H](CO)N1C(=O)C1CCC1,3,.,10,0,.,.,.
CC1(C)CNc2cc(N)ccc2S1,63*,21,.,41,2,-6,2.3µM*
C[C@H](CO)N1C[C@H](C)[C@H](CN(C)Cc2ccccn2)Oc2ncc(-c3cccc(F)c3)cc2C1=O,-4,.,3,0,.,.,.
Cn1cc(CN2CCC(C(=O)NC(c3ccc(F)cc3)c3ccc4ccccc4n3)CC2)c2ccccc21 (stereo not drawn),25*,.,-59,0,-2,-2,-34%
CCN(CC)CCNc1cccc2sc3ccccc3c(=O)c12,29*,.,-11,0,2,4,2.2µM*
C[C@H]1CN([C@@H](C)CO)C(=O)Cc2cc(NC(=O)CCC(F)(F)F)ccc2O[C@@H]1CN(C)Cc1ccccc1,-2,.,0,0,.,.,.
C[C@@H]1CN([C@@H](C)CO)C(=O)Cc2cc(N(C)C)ccc2O[C@H]1CN(C)Cc1ccc(Cl)c(Cl)c1,48*,.,-2,-1,.,.,12µM*
Cc1ccc(CNC(=O)Nc2ccc(C)cc2)cc1,-1,15,28,43,9,3,.
CC(C)C[C@@H](C(=O)NC1CCN(Cc2ccccc2)CC1)N1C(=O)N2CCc3c([nH]c4ccccc34)[C@@]2(C)C1=O,37*,-50,-1,0,-3,-3,-2%
Cn1ccc2c(N3CCCCC3)cc3c(c21)C1CCC3C1 (stereo not drawn),52*,.,4,0,-1,-3,-16%
O=C(Nc1ccc2c(c1)OCCO2)Nc1ccc2c(c1)OCO2,-13,25,-37,0,11,5,.
C[C@@H]1CN([C@@H](C)CO)S(=O)(=O)c2ccc(C3=CCCC3)cc2O[C@H]1CN(C)C(=O)c1cccnc1,-3,.,3,0,.,.,.
CCOC(=O)c1ccc2[nH]c3c(c2c1)CCCC3O (stereo not drawn),4,24,.,0,1,0,.
O=C(COc1cc(F)ccc1[N+](=O)[O-])Nc1ccc(N2CCCCC2)cc1,?,3,-9,-1,-2,-2,-35%
C[C@@H]1ON(C)[C@H]2C[C@H]3c4[nH]c5ccc(-c6ccc7c(c6)OCO7)cc5c4CCN3C[C@@H]12,31*,.,-16,0,-2,-7,-15%
C[C@@H]1CCCCO[C@@H](CN(C)C(=O)c2ccccc2)[C@H](C)CN([C@@H](C)CO)C(=O)c2cc(NC(=O)c3ccccc3)ccc2O1,1,.,.,0,.,.,.
CN1C(=O)c2cccc(N(C)C)c2C1=O,-12,6,2,0,-3,2,.
CNC(=S)N1N=C(c2ccc(Br)cc2)CC1c1ccc(N(C)C)cc1 (stereo not drawn),27*,10,.,0,-21,-2,-30%
N=C1C=CC(=C(c2ccc(N)cc2)c2ccc(N)cc2)C=C1,45*,-53,-25,0,0,-4,11µM*
CCS(=O)(=O)Nc1ccc2c(c1)C(=O)N(C)C[C@@H](OC)[C@H](C)CN(C(=O)NC(C)C)[C@H](C)CO2,-2,.,-2,0,.,.,.
CCOc1ccc(Nc2ccc([N+](=O)[O-])c3nonc23)cc1,29*,.,30,0,4,2,-21%
CC(C)C#Cc1cnc2c(c1)C(=O)N([C@H](C)CO)C[C@@H](C)[C@@H](CN(C)C(=O)c1cnccn1)O2,-16,.,-4,1,.,.,.
SMILES,AF4-AF9 inh,MITF TRPM1 HTS,esBAF inh,FGF22 binding,Wnt bcat act,SMARCA2 act,AlphaScreen intf
COc1ccccc1C1c2ccc3ccccc3c2Oc2ncn(CCN(C)C)c(=N)c21 (stereo not drawn),18,-70,-18,0,-6,0,.
CN(C)C(=O)c1cccc(-c2ccc3c(c2)[C@H]2[C@H](CCN2Cc2ccccc2F)[C@@H](CO)N3)c1,.,.,7,0,.,.,.
Cc1cc(C)nc(NS(=O)(=O)c2ccc(NC(=O)c3cc(-c4ccccc4)nc4ccccc34)cc2)n1,1,-2,.,0,0,-3,.
NS(=O)(=O)c1ccc(CCNC(=O)CSc2nc3ccsc3c(=O)n2C2CC2)cc1,2,6,.,0,-3,-3,.
COCC(=O)N1[C@@H]2CN(C(=O)c3cccc(OC)c3)c3ccccc3[C@@H]2[C@@H]1CO,-15,.,3,0,.,.,.
Cc1cc2c(cc1C)N[C@]1(C[C@H]3CCCC(=O)N4CC[C@@H](C1)[C@@H]34)C(=NC(C)(C)CC(C)(C)C)N2,50*,6,-2,0,-3,1,-24%
Cn1c(=O)cc2c3c(c(N4CCCCC4)ccc31)C(=O)c1ccccc1-2,54*,.,.,0,0,-1,10µM*
COc1ccc(NC(=O)CSc2nccn2C)c([N+](=O)[O-])c1,1,18,.,0,0,2,.
COCCNc1nc2cc(-c3ccccc3OC)sc2c(=O)n1C,-2,.,1,0,.,-2,.
CCc1nc2ccc(C(=O)NC3CCN(Cc4ccccc4)CC3)cn2c1N(C)Cc1ccc(N(C)C)cc1,52*,.,-7,-1,-2,6,8.5µM*
CC=Cc1ccc2n(c1=O)C[C@@H]1[C@@H](CO)[C@H](C(=O)NCC3CC3)N(CCC(F)(F)F)[C@H]21 (mixture of isomers),-1,.,7,0,.,.,.
CCN(CC)c1ccc(C(=C2C=CC(=[N+](CC)CC)C=C2)c2ccc(N(CC)CC)cc2)cc1,98*,.,-87,.,-25,-9,0.26µM*
O=C(Nc1ccc(F)cc1)c1ccc2ncsc2c1,0,73,?,0,20,3,.
CO[C@H]1CN(C)C(=O)c2cc(NS(C)(=O)=O)ccc2OC[C@@H](C)N(Cc2ccccc2)C[C@H]1C,-1,.,2,0,.,.,.
Cc1ccnc(NC(c2ccsc2)c2ccc3ccc(C)nc3c2O)c1 (stereo not drawn),55*,-17,-37,0,-6,7,-13%
COc1ccc(NC(=O)COc2ccccc2F)cc1S(=O)(=O)N1CCCCC1,0,3,-7,0,-2,-3,.
O=S(=O)(c1ccc(Cl)cc1)N1CCN(Cc2ccc(O)c3ncccc23)CC1,75*,-64,.,0,36*,-3,-33%
COc1cccc(NC2=C(NCCO)C(=O)c3ccccc3C2=O)c1,38*,-14,-57,.,0,-1,14µM*
N#C[C@H]1[C@@H](c2ccccc2-c2ccccc2F)[C@H](CO)N1C(=O)c1ccccn1,1,.,.,.,.,.,.
